The campaign covered roughly 5,100 compounds. Fewer than 10 were called active. These entries were drawn from the full list. Values without a mark were called inactive.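 The calls were made as follows: active = inhibition above the mean inhibition over all tested compounds plus 3 SD (cut at about 75% in these data); inactive = the rest.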
These molecules were tested against Collagenase 3 (Homo sapiens) (UniProt P45452) (assay: MMP13 inhibitors among fluorescent compounds, confirmation, biochemical, possible fluorescent artifacts, delta fluorescence (AID 734;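 also: 0% = DMSO only wells and 100% = 8 µM reference MMP13 inhibitor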)). Settings: MMP13 fTHP FRET cleavage, delta fluorescence 4 h; hits give high values;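 each compound tested at 4 µM nominal in triplicate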.
For `CC1(C)Cc2c(C#N)c(N3CCN(C(=O)c4ccco4)CC3)nc(Cc3ccccc3)c2CO1`, the inhibition was -9.09%.
Molecule `Cc1ccc(-n2ncc3c(=O)n(CC(=O)NCc4ccco4)cnc32)cc1C` has an inhibition of 5.2%.
`COc1ccc(-c2ccc(-c3noc(-c4ccccc4C)n3)c(OC)n2)cc1` was tested, and the inhibition was 79.6% (active).
Molecule `CCCC(c1nnnn1C1CCCC1)N1CCN(C(=O)c2ccco2)CC1` (centres undefined) has an inhibition of 6.95%.
`CCC(=O)N/C(N)=N/c1nc(C)c2cc(OC)ccc2n1` gave an inhibition of 1.9%.
In the case of `COc1cc2c(cc1OC)CN(C(=O)NS(=O)(=O)c1ccc(C)cc1)CC2`, the inhibition is reported as 6.18%.
For `COc1ccc(CCNc2oc(-c3ccc(OC)c(OC)c3)nc2C#N)cc1`, the inhibition was 1.68%.
`CC1CCCC(C)N1C(=O)CSc1nnc(-c2c[nH]c3ccccc23)o1` (centres undefined) showed an inhibition of 5.55%.
With `COCCn1c(SCc2csc(-c3ccccc3)n2)nc2ccccc21` the inhibition was 3.46%.
Work on `Cc1cccc(-n2c(=O)[nH]c3c(C(N)=O)nc(-c4ccccc4Cl)nc32)c1` yielded an inhibition of 6.92%.
For `CCN(CC)C(=O)Sc1cccc2cccnc12`, the inhibition was 7.36%.
For `N=C1C(c2nc3ccccc3c(=O)[nH]2)=C(O)CN1CCc1ccccc1`, the inhibition was -5.72%.
For `COc1cccc(-c2nnc(Nc3nc4c(F)cccc4s3)o2)c1`, the inhibition was 104% (active).
`COc1cc(OC)cc(C(=O)NCC(=O)N2CCC(C)CC2)c1` showed an inhibition of 7.88%.
`CC(C)(/C=N/O)/[N+]([O-])=C/c1ccccc1C(F)(F)F` showed an inhibition of 8.54%.
`O=c1c2[nH]c3ccccc3c2ncn1Cc1cccnc1` showed an inhibition of 5.84%.
Work on `COc1ccc(-c2ccc(-c3noc(-c4ccccc4)n3)c(OC)n2)cc1` yielded an inhibition of 5.4%.
`COc1ccc(-c2cc(C(F)(F)F)nc(SCC(=O)NCc3ccco3)n2)cc1OC` gave an inhibition of 8.84%.
`CC(=O)Nc1nc2n(n1)C(c1ccccc1)C=C(c1ccccc1)N2` (centres undefined) showed an inhibition of 0.41%.
`O=C(Oc1cccnc1)c1ccco1` showed an inhibition of 3.63%.
Molecule `COC(=O)C1=CNC=C(C(=O)OC)C1c1cccc(OC)c1` has an inhibition of 27.7%.
`CCCOc1ccccc1-c1nc2c([nH]1)c(=O)[nH]c(=O)n2C` showed an inhibition of -0.35%.
In the case of `CC(C)OCCCn1c(-c2ccco2)nc2nc3ccccc3nc21`, the inhibition is reported as -87.8%.
`Cc1ccc(S(=O)(=O)Nc2ccccc2C(N)=O)cc1` showed an inhibition of 7.43%.
`Cc1cc(-c2ccccc2)nn1-c1nc2c(c(=O)[nH]c(=O)n2C)n1C` was tested, and the inhibition was 6.56%.
Work on `c1ccc(-c2noc(-c3cccc4ccccc34)n2)nc1` yielded an inhibition of 6.64%.
Work on `CCOC(=O)CSc1nc(-c2ccncc2)ccc1C#N` yielded an inhibition of 6%.
`O=C(CC1Nc2ccccc2NC1=O)NC1CCCCC1` (centres undefined) showed an inhibition of 4.1%.
`CN1CC=C2C(C#N)=C(N)C(C#N)(C#N)C(CCc3ccccc3)C2C1` (centres undefined) was tested, and the inhibition was 5.88%.
Molecule `CCOC(=O)COc1ccc(-c2nnc(-c3ccccc3)o2)cc1` has an inhibition of -0.26%.
`N#Cc1nc(-c2cccs2)oc1N1CCN(c2ccccc2)CC1` showed an inhibition of 8.02%.
`C=C(Cl)COc1ccc2c(CC)cc(=O)oc2c1` was tested, and the inhibition was 6.13%.
`COc1cccc2sc(Nc3nnc(-c4cccs4)o3)nc12` showed an inhibition of -71.9%.
`COc1ccc(C2C(C(=O)N3CCN(c4ccccn4)CC3)CC(=O)N2c2ccc(OC)cc2)cc1` (centres undefined) showed an inhibition of 1.09%.
With `O=C(O)c1ccc(CSc2nnc(-c3ccncc3)n2CC2CCCO2)cc1` (centres undefined) the inhibition was 5.15%.
With `Cc1cc(=O)oc2cc(OC(C)C(=O)Nc3nccs3)ccc12` (centres undefined) the inhibition was 3.57%.
`CN(C)CCCN1C(=O)c2oc3ccc(F)cc3c(=O)c2C1c1cccnc1` (centres undefined) was tested, and the inhibition was 5.18%.
For `Cc1cc(C)n(-c2nc(-c3cccc(Cl)c3)cs2)n1`, the inhibition was 8.4%.
`COC(=O)c1cc2c(C)nn(-c3ccccc3)c2s1` was tested, and the inhibition was 5.12%.
For `CCCCNC(=O)CC1Nc2ccccc2NC1=O` (centres undefined), the inhibition was 4.58%.
`Cc1cccn2c(=O)c(C=Nc3ccc(Cl)cc3)c(NCCO)nc12` showed an inhibition of -0.72%.
In the case of `COCCNC(=O)c1cc2c(-c3ccccc3F)nn(C)c2s1`, the inhibition is reported as -5.47%.
`COc1cccc(Cn2c(=S)[nH]c3ccc(N4CCOCC4)cc3c2=O)c1` gave an inhibition of 3.27%.
With `COc1cc2cc(CN(CCN3CCCC3)C(=O)Nc3ccc(F)cc3)c(=O)[nH]c2cc1OC` the inhibition was 1.27%.
`CCOC(=O)c1oc2cccc(OC(C)=O)c2c1C` was tested, and the inhibition was 8.37%.
For `Fc1cccc2sc(Nc3nnc(-c4ccccc4)o3)nc12`, the inhibition was 74.7% (active).
In the case of `Cc1ccc(S(=O)(=O)N2CCCC2C(=O)Oc2ccccc2)cc1` (centres undefined), the inhibition is reported as 5.98%.
`COc1ccc(-c2cc(C(F)(F)F)nc(SCC(=O)Nc3cc(C)on3)n2)cc1OC` showed an inhibition of 11.1%.
`CC(=O)c1ccc(N2CCN(C(=O)c3cc(-c4ccc5c(c4)OCO5)nc4ccccc34)CC2)cc1` was tested, and the inhibition was 4.89%.
Molecule `COC(=O)c1c(-n2cnnn2)sc(C)c1C` has an inhibition of 2.3%.
In the case of `COc1ccc(-c2cn3c(C)c(C(=O)Nc4cc(NC(C)=O)ccc4OC)sc3n2)cc1`, the inhibition is reported as 14.3%.
`O=C(Nc1ccc(-c2nc3cccnc3s2)cc1)c1ccc(Br)o1` gave an inhibition of 2.61%.
`O=C(NCc1cccnc1)c1cnn2ccccc12` was tested, and the inhibition was 3.72%.
`COC(=O)c1[nH]c2cccc(OC)c2c1NC(=O)CCN1CC(C)CC(C)C1` (centres undefined) was tested, and the inhibition was -1.84%.
`COCCOC(=O)c1cc(C(=O)c2cc(F)ccc2O)coc1=N` was tested, and the inhibition was 6.65%.
For `N#CCSc1nc2[nH]ncc2c(=O)n1-c1ccccc1Br`, the inhibition was 5.49%.
`CC1CCCN(C/C(O)=C(\C#N)c2nc3ccccc3[nH]2)C1` (centres undefined) showed an inhibition of 4.57%.
`COc1ccc(-c2ccc(-c3noc(-c4ccccc4OC)n3)c(OC)n2)cc1` gave an inhibition of 13.8%.
In the case of `COC(=O)c1[nH]c2ccc(Cl)cc2c1NC(=O)CCN1CCN(C2CCCCC2)CC1`, the inhibition is reported as 6.19%.
`Cc1ccc(NC(=O)CC2Nc3ccccc3NC2=O)cc1Cl` (centres undefined) showed an inhibition of 5.69%.
Work on `O=C(c1ccc(Br)o1)N1CCN(Cc2ccc3c(c2)OCO3)CC1` yielded an inhibition of 3.6%.
With `CCn1c(=O)c(C(C)=O)nc2ccccc21` the inhibition was 7.87%.
`O=S(=O)(NC1c2cccc3cccc(c23)C1N1CCNCC1)c1ccccc1` (centres undefined) showed an inhibition of 8.95%.
Molecule `COC(=O)c1cc2c(s1)CS(=O)C2` (centres undefined) has an inhibition of 5.21%.
With `O=C(C1CCCN(S(=O)(=O)c2cnc[nH]2)C1)N1CCN(Cc2ccccc2)CC1` (centres undefined) the inhibition was 6.19%.
For `O=C(NCCN1CCOCC1)c1cc2ccccc2[nH]1`, the inhibition was 3.77%.
With `CCOC(=O)Cc1c(C)nc2c(-c3ccc(Cl)cc3)c[nH]n2c1=O` the inhibition was 17.8%.
Work on `CCOCCCn1c(C)nc2c(c1=O)c1nc3ccccc3nc1n2CCC1=CCCCC1` yielded an inhibition of -2.22%.
Molecule `CCOC(=O)c1cnc2cc(Cl)c(OC)cc2c1NCC1CCCO1` (centres undefined) has an inhibition of 3.77%.
Molecule `CCS(=O)(=O)Nc1c(C(=O)O)[nH]c2ccccc12` has an inhibition of 3.79%.
Molecule `CCOC(=O)CN=C1CC(C)(C)CC2=C1Sc1ncnc(N(C)C)c1N2` has an inhibition of 8.62%.
With `O=C1CCCN1CCCNc1ncnc2c1cnn2-c1ccc(Cl)cc1` the inhibition was 3.23%.
For `N#Cc1nc(-c2cccs2)oc1N1CCOCC1`, the inhibition was -82.1%.
For `Cc1ccc(-c2cc(C(=O)N3CCOCC3)c3ccccc3n2)cc1`, the inhibition was 7.4%.
Work on `Cc1oc(C(C)(C)C)cc1C(=O)Nc1ccc(C(=O)O)cc1` yielded an inhibition of 4.23%.
Work on `COc1ccc(C2C=C(C)Nc3nc(SC)nn32)cc1` (centres undefined) yielded an inhibition of -11.2%.
For `Cc1cccc(-n2c(SCCC(=O)O)nnc2-c2cccs2)c1C`, the inhibition was 6.84%.
`CCOc1ccc2[nH]c(=O)c(C(c3nnnn3Cc3ccco3)N3CCC(C)CC3)cc2c1` (centres undefined) was tested, and the inhibition was 8.93%.
`COc1ccc(-c2nc3nc(C)cc(C)n3n2)cc1` gave an inhibition of 1.15%.
In the case of `CC(C)CCNC(=O)C(c1ccco1)N(Cc1ccccc1)C(=O)c1snc(C(N)=O)c1N` (centres undefined), the inhibition is reported as 2.54%.
In the case of `CCOC(=O)N1CCN(C(=O)c2cnn3c(C)c(Cc4ccc(C)cc4)c(C)nc23)CC1`, the inhibition is reported as -3.34%.
In the case of `Cc1cc(C)c2c(n1)nn1c(N3CCN(c4ccccc4)CC3)cc(C)nc21`, the inhibition is reported as -3.18%.
With `N#Cc1nc(-c2ccc(F)cc2)oc1NCc1cccc2c1OCO2` the inhibition was -9.16%.
`COc1ccc2cc3cc(C(=O)NCCN4CCc5ccccc5C4)oc3nc2c1` gave an inhibition of -102%.
`CCOC(=O)c1[nH]c2ccc(OCC)cc2c1NC(=O)CN1CCN(c2ccccn2)CC1` showed an inhibition of -14.1%.
Molecule `O=C(c1cccs1)c1ccc(-c2cccs2)s1` has an inhibition of 3.04%.
`CCOC(=O)N1CCC(NC(=O)c2cc3c(-c4cccc(OC)c4)nn(C)c3s2)CC1` gave an inhibition of 1.92%.
For `CS(=O)(=O)N1CCc2cc(C(=O)N3CCOCC3)ccc21`, the inhibition was 5.36%.
`COc1ccc(-c2nnc(Nc3nc4c(OC)cccc4s3)o2)cc1` showed an inhibition of 7.97%.
For `COc1ccccc1-c1nnc(Nc2nc3c(OC)cccc3s2)o1`, the inhibition was 2.8%.
Molecule `O=C(Cc1ccccc1)Nc1ccc2oc(-c3cccnc3)nc2c1` has an inhibition of -8.29%.
`CCCSc1n[nH]c(NC(C)=O)n1` gave an inhibition of 3.35%.
`Cc1oc2c(CN3CCCC3)c(O)ccc2c(=O)c1-c1ccc(Br)cc1` showed an inhibition of 11.1%.
`CCCCOC(=O)Cc1c(O)c2ccccc2[nH]c1=O` was tested, and the inhibition was 0.98%.
